Reference: PubChem BioAssay (EPA / NIEHS)
The source made the active and inactive calls. Rule for the calls: active = hit-call score of the fitted dose curve at least 0.9, where 1 is the maximum; inactive = score below 0.9.

Experiment: ATG_TAL_CIS: Attagene CIS-FACTORIAL HepG2 Assay for human TAL Basal Promoter (AID 2282966);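 note: background control endpoint measuring basal TAL promoter reporter mRNA not a specific factor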
Conditions: HepG2 Attagene cis-factorial TAL promoter reporter; actives raise or lower the signal
In short: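 Transiently transfected HepG2 (cis-regulated reporter units), 24 h treatment, mRNA read by fluorescent CE after RT-PCR; bidirectional fit, DMSO baseline.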

Structure (SMILES)	outcome	AC50
CCCCCCCCCCCC#N	inactive	
O=C(NC(=O)c1c(F)cccc1F)Nc1ccc(Oc2ccc(C(F)(F)F)cc2Cl)cc1F	inactive	
CC1CCCC1.[C-]#[O+].[C-]#[O+].[C-]#[O+].[Mn]	inactive	
CCCCNP(N)(N)=S	inactive	
CC(=O)C=Cc1ccccc1	inactive	
CCC(=O)c1ccc(Cl)cc1	inactive	
Nc1ccccc1C(=O)Oc1ccc2ccccc2c1		116 µM (active)
C=CC(=O)OC	inactive	
CC(C)CCCCCCCOC(=O)c1ccccc1C(=O)OCCCCCCCC(C)C	inactive	
N#CCNCC#N	inactive	
CN(C)N	inactive	
CN1C[C@H](C(=O)N[C@]2(C)O[C@@]3(O)[C@@H]4CCCN4C(=O)[C@H](Cc4ccccc4)N3C2=O)C=C2c3cccc4[nH]cc(c34)C[C@H]21	inactive	
O=[N+]([O-])C=Cc1ccccc1	inactive	
Nc1ccc(Cl)c(Cl)c1	inactive	
CCCCOP(=O)(O)OCCCC	inactive	
O=C(O)CCl	inactive	
CC(O)CN(CC(C)O)CC(C)O (configuration not stated)	inactive	
Nc1cc(Cl)cc(Cl)c1	inactive	
O=[N+]([O-])c1ccc(Cl)cc1	inactive	
Cc1ccc(C)c2ccccc12	inactive	
C=CCO	inactive	
COC(=O)COc1ccc(Cl)cc1Cl	inactive	
[CH3][Sn]([Cl])([Cl])[Cl]	inactive	
CC(=O)c1cc2c(cc1C)C(C)(C)C(C)CC2(C)C (configuration not stated)	inactive	
Nc1ccc(-c2ccc(N)c(N)c2)cc1N	inactive	
c1cc(OCC2CO2)ccc1Cc1ccc(OCC2CO2)cc1 (configuration not stated)	inactive	
C=CC(=O)OCCCCOC(=O)C=C	inactive	
